Compound activity deposited in PubChem by National Center for Advancing Translational Sciences (NCATS).
Pol kappa inh: blocks human DNA polymerase kappa activity | Q9UBT6 | purified Pol kappa, fluorescent DNA synthesis assay, 10 min | Potency, µM (highest dose often 107 µM), most hits filed as inhibitors | hit rate 0.53% among 400,000 | AID 588579
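10 nM Pol kappa preincubated 15 min at room temperature with compounds, then reaction started with substrate at 50 nM final. Fluorescence read kinetically at 0 and 10 min; buffer-only wells served as negative control.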
L3MBTL1 inh: L3MBTL1 (human) inhibition | Q9Y468 | AlphaScreen L3MBTL1–H3K9me1 peptide binding | Potency, µM (highest dose often 57.1 µM), most hits filed as inhibitors | hit rate 0.66% among 230,000 | AID 485360; also: nearly all actives have a fitted effect of over 60% in size
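L3MBTL1 (50 nM) pre-complexed 30 min with biotinylated H3(1-15)K9me1 peptide (75 nM), then compounds added for 30 min at room temperature; AlphaScreen streptavidin donor/nickel chelate acceptor beads (10 ug/mL final) read after 30 min dark incubation.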
POLH inh: DNA polymerase eta (human) inhibition; hit rate 1.2% among 390,000; recombinant Pol eta, fluorescent DNA replication assay; Q9Y253; AID 588591; Potency, µM (top dose mostly 114 µM), actives largely listed as inhibitors
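Pol eta at 10 nM preincubated with compounds 15 min at room temperature; reaction started with fluorescent substrate (50 nM final) and read kinetically at 0 and 10 min.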
POLB inh: DNA polymerase beta (human) inhibition; P06746; hit rate 1.3% among 340,000; Potency, µM (series often up to 114 µM), hits mostly inhibitors; Pol beta primer extension/strand displacement, fluorescence kinetic
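Kinetic readout of DNA synthesis with strand displacement by Pol beta. Compound and 10 nM enzyme sit 15 min at room temperature; 50 nM substrate starts the reaction, read immediately and at 10 min.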
Pol iota inh: DNA polymerase iota (human) inhibition; Q9UNA4; Pol iota fluorescent replication assay, 10 min; Potency, µM (doses to about 115 µM), usual class: inhibitors; hit rate 1% among 390,000
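Fluorescent replication assay read twice, at 0 min and 10 min after adding 50 nM (final) substrate. Enzyme (10 nM) and compounds were first incubated 15 min at room temperature; enzyme-free buffer wells were negative controls.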
Hits are given with their value; 0 = inactive; ? = inconclusive; - = not tested or not shown; ! = a repeat was not active; [ ] = another dose, or the depositor's remark. A selection: hits, their analogues and other compounds. The true share with any hit is near 2.4%. Calls follow the shape of the dose curve; as a rule, active = well fitted curve in the direction sought with a large enough effect; inconclusive = small, poorly fitted or top-dose-only effect, or another doubt; inactive = no such curve, though single readings can be large; an effect the other way counts as inactive or inconclusive.

SMILES	Pol kappa inh	L3MBTL1 inh	POLH inh	POLB inh	Pol iota inh
N#CC1=C2SCN(C3CCCCC3)CN2C(=O)CC1c1ccc(F)cc1 (configuration not stated)	0	-	0	0	25.1µM
COc1ccccc1OC(C)C(=O)Nc1cccc(-c2nc3ccccc3o2)c1 (configuration not stated)	?	-	?	50µM	89µM
Cc1ccc(Cc2nc3ccccc3nc2SCC(=O)NCCC(C)C)cc1	0	-	0	0	0
Cc1ccccc1-c1cc(C(=O)N2CCCC2)c2ccccc2n1	?	-	?	?	25µM
Cc1cc(C)c(S(=O)(=O)/N=C2/C=C(SCC(=O)O)C(=O)c3ccccc32)cc1C	0	-	20µM	?	6.31µM
Cc1cc(C)c(S(=O)(=O)/N=C2\C=CC(=O)C(Cl)=C2)c(C)c1	?	-	?	35µM	?
Cc1ccc2nc(NC(=O)c3ccco3)sc2c1	0	-	0	0	0
COc1cccc(CN2c3ccc(Br)cc3C(=O)CS2(=O)=O)c1	0	0	0	-	79µM!
CC1c2ccccc2N(S(=O)(=O)c2ccccc2)C1C (configuration not stated)	0	-	0	-	0
CCOc1ccc2nc3cc(N)ccc3c(N)c2c1	22µM	-	-	-	-
CC1C/C(=N\NC(N)=S)c2cc(Cl)ccc2S1 (configuration not stated)	0	-	0	0	79µM
Cc1csc2c(=O)sc(NC(=O)c3ccco3)nc12	0	-	0	?	0
O=C(N/N=C/c1cccnc1)c1cc2c(ccc3ccccc32)o1	0	0	?	11µM	?
Cc1cccc(NC(=O)CNC(=O)CSc2ncccn2)c1C	0	0	0	-	0
COc1ccc(C(=O)n2nc(-c3ccco3)nc2N)cc1	0	0	0	25.1µM	0
NC(C(=O)NC1C(=O)N2C(C(=O)O)=C(Cl)CSC12)c1ccccc1 (configuration not stated)	0	-	-	-	-
NC(=O)C(CC(=O)O)NC(=O)[C@@H]1CCOc2c(I)cc([N+](=O)[O-])cc2C(=O)N[C@@H](CCC(=O)O)C(=O)N[C@@H](CO)C(=O)N1 (some centres not stated)	?	0	?	0	?
CNc1ccc(Br)cc(C(=O)/C=C/c2ccc(Cl)cc2Cl)c1=O	0	0	50µM	32µM	?
CC(/C=C1\SC(=S)N(C(C(=O)O)c2ccccc2)C1=O)=C\c1ccccc1 (configuration not stated)	?	0	89.1µM	0	?
COc1cc(/C=C(\C#N)C(N)=O)ccc1OCc1c(C)no[n+]1[O-]	0	0	0	0	0
CSC1=N/C(=C\c2ccc(C)o2)C(=O)S1	0	28.2µM	0	?	0
COC(=O)N1CCC2(CC1)CN(c1ccccn1)C2	0	-	-	-	-
COc1ccc(N(C(=O)c2cccc(C)c2)S(=O)(=O)c2ccc(C)cc2)cc1	0	-	0	0	0
O=C(COc1ccc2ccccc2c1)NNC(=O)C(=O)Nc1ccccc1	0	-	0	40µM	?
Cc1ccc(C)n1-c1ccc(C(=O)NCC2CCCO2)cc1 (configuration not stated)	0	0	?	39.8µM	?
SMILES	Pol kappa inh	L3MBTL1 inh	POLH inh	POLB inh	Pol iota inh
C=CC(=O)NCC1OCCc2ccccc21 (configuration not stated)	0	0	0	0	0
COc1ccc(Sc2ccccc2CN(C)C)cc1OC	0	0	0	0	0
Cc1ccc2c(c1)sc[n+]2Cc1ccccc1	0	0	0	0	45µM
Nn1cnnc1N/N=C/c1ccc(Cl)cc1Cl	0	-	0	0	11µM
Cc1cc2oc(C(=O)Nc3ccc(S(=O)(=O)Nc4ncccn4)cc3)cc(=O)c2cc1C	0	-	0	0	0
CCOc1ccc(Nc2c3ccccc3nc3ccccc23)cc1	0	?	0	20µM	0
COc1ccc(C2CC(=O)c3c([nH]c(C(=O)OC(C)C)c3C)C2)cc1OC (configuration not stated)	0	0	0	0	0
O=C(COC(=O)Cc1n[nH]c(=O)c2ccccc12)Nc1ncc(Cl)cc1Cl	0	0	79µM	-	0
Cc1cc(N2C(=O)C3C4C=CC(C4)C3C2=O)ccc1NC(=O)c1cccs1 (configuration not stated)	0	?	?	31.6µM	?
O=C(OCc1nnc(-c2ccccc2)o1)c1cccc(S(=O)(=O)N2CCOCC2)c1	89.1µM	0	0	-	0
CCOC(=O)c1c(C)n(-c2ccc(C)cc2)c2c(C(C(C)=O)C(=O)O)c(Br)c(O)c(O)c12 (configuration not stated)	0	-	0	0	0
COc1cccc(CNC(=O)c2ccc3c(c2)nc2n3CCOC2)c1OC	0	-	0	0	0
O=C(COC(=O)c1ccc([N+](=O)[O-])s1)NCCc1ccccc1	?	?	?	-	56.2µM
COc1ccc(-n2nc3cc(N)c(Br)cc3n2)cc1	0	0[2.29 µM]	0	0	0
CCN(CC)CCNC(=O)C(Cl)=C1C(Cl)=C(Cl)C(Cl)=C1Cl	0	-	0	-	0
COC(=O)c1ccc(C2Nc3c(C)cc(C)cc3C3C=CCC32)cc1 (configuration not stated)	0	-	0	?	0
COc1ccc(C2C=C(c3ccccc3)Nc3nc(NS(=O)(=O)c4ccccc4)nn32)cc1 (configuration not stated)	0	-	89µM	0	0
CC1CCN(CC(=O)Nc2ccc(S(=O)(=O)N3CCC(C)CC3)cc2)CC1	0	0	0	0	0
CCCCOc1ccc(C(=O)Nc2cc(-c3cn4cccnc4n3)ccc2OC)cc1	0	-	0	0	0
O=C(Nc1ccc(N2CCOCC2)c2nonc12)C1CCCC1	0	-	0	0	?
O=C(Nc1ccc(N2CCN(C(=O)c3ccccc3)CC2)cc1)c1ccc([N+](=O)[O-])o1	0	0	?	25µM	?
O=S(c1ccccc1O)S(=O)c1ccccc1O (configuration not stated)	?	-	22.4µM	-	12.6µM
COc1cc(/C=N/Nc2nncn2N)ccc1OCc1c(C)no[n+]1[O-]	0	0	0	0	7.1µM
COc1cc2nc(CCc3nc4cc(OC)c(OC)cc4[nH]3)[nH]c2cc1OC	3.2µM	-	-	-	2.5µM
COc1ccc(C2C(C(=O)/C=C/c3ccco3)=C(O)C(=O)N2CCN2CCOCC2)cc1 (configuration not stated)	0	0	0	?	20µM
CCOC(=O)c1c(SCC(=O)Nc2nc3ccc(C)cc3s2)nc(=O)[nH]c1C	0	-	0	?	89µM
CC(C)c1ccc(/C=C2\SC(=S)N(CCC(=O)NCCCn3ccnc3)C2=O)cc1	?	-	0	40µM	0
NNC(=S)NCc1ccco1	0	0	0	0	20µM
